In PubChem BioAssay (EPA / NIEHS) one finds AC50 and outcome data, which are given here for seven compounds.

Structures are written as SMILES. The source made the active and inactive calls. How the source made its calls: active means hit-call score of the fitted dose curve at least 0.9, where 1 is the maximum; inactive means score below 0.9.

Assay [1] is described as follows: ATG_DR4_LXR_CIS: Attagene CIS-FACTORIAL HepG2 Assay for human Liver X Receptor (LXR), DR4 submotif (AID 2282929). Particulars: HepG2 Attagene DR4 cis-reporter, mRNA transcription; actives raise or lower the signal. The gist of the method:
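DR4 cis-reporter in HepG2, 24 h exposure. Detection: RT-PCR, 6-FAM labelling, CE fragment analysis. Endpoint fitted bidirectionally, DMSO = baseline.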

The target of assay [2] is Aryl hydrocarbon receptor (Homo sapiens) (UniProt P35869). Put plainly: ATG_Ahr_CIS: Attagene CIS-FACTORIAL HepG2 Assay for human Aryl Hydrocarbon Receptor (Ahr) (AID 2282930). The conditions noted are these: HepG2 AhR cis-factorial reporter transcription; actives raise or lower the signal. The gist of the method:
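HepG2 cells transiently transfected with cis-element-driven multiplexed reporter transcription units; endogenous transcription factor activity measured as reporter mRNA 24 h after dosing. RT-PCR, 6-FAM labelling, HpaI digestion, capillary electrophoresis; bidirectional fitting versus DMSO baseline.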

A short description of assay [3]: ATG_AP_1_CIS: Attagene CIS-FACTORIAL HepG2 Assay for human Activator Protein 1 (AP-1) (AID 2282931). Particulars: HepG2 Attagene cis-factorial AP-1 reporter mRNA; actives raise or lower the signal. The procedure, abridged: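 Cis-regulated reporter units transiently expressed in HepG2 report endogenous transcription-factor activity. Signal: reporter mRNA at 24 h, via RT-PCR and fluorescent capillary electrophoresis. Endpoint derived by bidirectional fitting, DMSO as negative control.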

Assay [4] in a line: ATG_AP_2_CIS: Attagene CIS-FACTORIAL HepG2 Assay for human Activator Protein 2 (AP-2) (AID 2282932). The conditions noted are these: HepG2 AP-2 cis-reporter, Attagene transcription factor profiling; actives raise or lower the signal. The procedure, abridged: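 Cells (HepG2) transfected with promoter-driven reporter constructs, treated 24 h. Total RNA reverse-transcribed, reporter cDNA PCR-amplified, FAM-labelled by primer extension, digested, resolved by capillary electrophoresis. Activity fitted both directions versus DMSO.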

The nature of assay [5]: ATG_BRE_CIS: Attagene CIS-FACTORIAL HepG2 Assay for human Bone Morphogenetic Protein (BMP) Response Element (BRE) (AID 2282933). Particulars: HepG2 BMP response element reporter, Attagene transcription factor profiling; actives raise or lower the signal. The procedure, abridged:
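A HepG2 multiplex reporter system measured inducible reporter mRNA 24 h post-dosing. Detection: RT-PCR, 6-FAM primer extension, HpaI digestion, capillary electrophoresis. Activity fitted bidirectionally relative to DMSO.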

Assay [6] concerns the target Retinoic acid receptor alpha (Homo sapiens) (UniProt P10276). Put plainly: ATG_DR5_RAR_CIS: Attagene CIS-FACTORIAL HepG2 Assay for human Retinoic Acid Receptor Alpha (RARE), DR5 submotif (AID 2282934). The conditions noted are these: HepG2 Attagene cis-factorial RARE DR5 reporter, mRNA; actives raise or lower the signal. The gist of the method:
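HepG2 cells transiently transfected with multiplexed reporter units under cis (DR5 RARE) promoters, so endogenous transcription factor activity is measured. After 24 h compound exposure, reporter mRNA is quantified by RT-PCR with fluorescent labelling and capillary electrophoresis; bidirectional fitting versus DMSO.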

Assay [7] is described as follows: ATG_E_Box_CIS: Attagene CIS-FACTORIAL HepG2 Assay for human Enhancer Box (E-box) (AID 2282936). Particulars: HepG2 E-box cis-reporter transcription, actives raise or lower the signal. The gist of the method:
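Endogenous transcription factor activity was sensed in human HepG2 liver cells through transfected cis-promoter reporter units. After 24 h of dosing, total RNA was reverse-transcribed and reporter cDNA resolved by capillary electrophoresis.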

The nature of assay [8]: ATG_EGR_CIS: Attagene CIS-FACTORIAL HepG2 Assay for human Early Growth Response 1 (EGR1) (AID 2282938). The conditions noted are these: HepG2 Attagene CIS-FACTORIAL EGR reporter mRNA; actives raise or lower the signal. The procedure, abridged:
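Endpoint derived by bidirectional fitting versus DMSO vehicle. Method: cis-promoter reporter units transfected into HepG2, 24 h dosing, RNA isolation, RT-PCR with 6-FAM primer extension and HpaI digestion, then capillary electrophoresis fluorescence detection.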

A short description of assay [9]: ATG_M_19_CIS: Attagene CIS-FACTORIAL HepG2 Assay for M19 Transcription Factor (Internal Marker) (AID 2282939). Particulars: HepG2 Attagene CIS-FACTORIAL M19 internal marker reporter; actives raise or lower the signal. The gist of the method:
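Chemical-treated HepG2 (24 h) with MRTU constructs; reporter transcripts detected by fluorescent RT-PCR fragment analysis on capillary electrophoresis. Internal background marker, DMSO as baseline.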

Assay [10] can be described thus: ATG_Ets_CIS: Attagene CIS-FACTORIAL HepG2 Assay for human Erythroblast Transformation Specific (ETS) (AID 2282941). Particulars: HepG2 ETS cis-reporter transcription, actives raise or lower the signal. The gist of the method:
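RT-PCR/capillary electrophoresis fluorescence read-out of reporter mRNA; HepG2 transient multi-reporter transfection; 24 h compound exposure; gain or loss of signal fitted bidirectionally relative to DMSO.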

The target of assay [11] is Hepatocyte nuclear factor 3-beta (Homo sapiens) (UniProt Q9Y261). Put plainly: ATG_FoxA2_CIS: Attagene CIS-FACTORIAL HepG2 Assay for human Forkhead box A2 (FOXA2) (AID 2282942). Particulars: HepG2 cis-reporter transcription factor activity, 24 h; actives raise or lower the signal. The procedure, abridged: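 Measured: reporter mRNA induction or loss in HepG2 transiently carrying multiple cis-regulated reporter units, 24 h after dosing. Quantified by RT-PCR plus capillary electrophoresis, normalised to DMSO.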

Assay [12] can be described thus: ATG_FoxO_CIS: Attagene CIS-FACTORIAL HepG2 Assay for human Forkhead box O (FoxO) (AID 2282943). Particulars: HepG2 Attagene cis-reporter, FoxO element, mRNA; actives raise or lower the signal. The gist of the method: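 HepG2 cells transiently transfected with cis-promoter-driven multiple reporter transcription units; 24 h after chemical dosing, reporter mRNA quantified by RT-PCR, fluorescent primer extension, HpaI digestion and capillary electrophoresis. Bidirectional fitting versus DMSO baseline.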

Assay [13] is described as follows: ATG_GATA_CIS: Attagene CIS-FACTORIAL HepG2 Assay for human GATA Binding Protein (AID 2282944). The conditions noted are these: HepG2 GATA cis-element reporter, Attagene multiplex mRNA; actives raise or lower the signal. The gist of the method:
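Transfected cis-reporter HepG2 cells were treated with chemicals for 24 hours. Total RNA was then converted to cDNA, amplified with reporter-specific primers and analysed by fluorescent capillary electrophoresis, using DMSO-treated wells as baseline.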

The nature of assay [14]: ATG_GLI_CIS: Attagene CIS-FACTORIAL HepG2 Assay for human Zinc Finger Protein GLI1 (AID 2282945). Particulars: HepG2, Attagene cis-factorial reporter mRNA, GLI element; actives raise or lower the signal. The gist of the method:
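HepG2 cells transiently transfected with cis-promoter multiplexed reporter units report endogenous transcription factor activity. After 24 h chemical exposure, reporter mRNA was quantified by RT-PCR, 6-FAM labelling, HpaI digestion and capillary electrophoresis, with bidirectional fitting against DMSO.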

The target of assay [15] is Bile acid receptor (Homo sapiens) (UniProt Q96RI1). The assay can be described thus: ATG_IR1_CIS: Attagene CIS-FACTORIAL HepG2 Assay for human Nuclear Receptor Subfamily 1 Group H Member 4 (NR1H4), IR1 submotif (AID 2282946). Particulars: IR1 reporter transcription, actives raise or lower the signal. The gist of the method: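 Readout: reporter transcript levels by RT-PCR with fluorescent capillary electrophoresis, from HepG2 cells transiently transfected with multiplexed cis-regulated reporters and dosed 24 h. Gain- or loss-of-signal fitted versus DMSO negative control.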

Assay [16] can be described thus: ATG_GRE_CIS: Attagene CIS-FACTORIAL HepG2 Assay for human Glucocorticoid Response Elements (GRE) (AID 2282947). Particulars: HepG2 GRE cis-reporter, Attagene multiplex mRNA; actives raise or lower the signal. The procedure, abridged: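 Cells (HepG2) bearing transfected cis-promoter reporter transcription units were treated with chemical for 24 hours. Reporter mRNA was measured via RT-PCR with capillary electrophoresis, and activity was fitted in both directions relative to DMSO.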

The nature of assay [17]: ATG_ISRE_CIS: Attagene CIS-FACTORIAL HepG2 Assay for human Interferon Regulatory Factor 1 (IRF1) binding to an Interferon-Stimulated Response Element (ISRE) (AID 2282948). Particulars: HepG2 ISRE cis-reporter (Attagene), mRNA transcription readout; actives raise or lower the signal. The gist of the method:
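Read-out: fluorescent RT-PCR products resolved by capillary electrophoresis, reporting endogenous transcription factor activity via ISRE-driven reporter mRNA in transfected HepG2 cells dosed for 24 h; gain or loss fitted relative to DMSO.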

A short description of assay [18]: ATG_M_61_CIS: Attagene CIS-FACTORIAL HepG2 Assay for M61 Transcription Factor (Internal Marker) (AID 2282937). The conditions noted are these: HepG2 Attagene CIS-FACTORIAL M61 internal marker reporter; actives raise or lower the signal. The gist of the method: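 Background-control endpoint: HepG2 cells with cis-regulated reporter constructs, 24 h exposure, reporter mRNA detected via fluorescent primer extension and capillary electrophoresis; values from bidirectional fitting with DMSO baseline.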

Assay [19] in a line: ATG_ERE_CIS: Attagene CIS-FACTORIAL HepG2 Assay for Estrogen Response Element (ERE) (AID 2282940). The conditions noted are these: HepG2 ERE cis-reporter, Attagene RNA transcript; actives raise or lower the signal. The procedure, abridged: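 Human liver cells (HepG2) bearing transiently transfected, promoter-regulated reporter units were exposed 24 h. Reporter mRNA induction was detected by capillary electrophoresis of labelled RT-PCR products and fitted bidirectionally to DMSO.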

The target of assay [20] is Transcription factor E2F1 (Homo sapiens) (UniProt Q01094). The assay can be described thus: ATG_E2F_CIS: Attagene CIS-FACTORIAL HepG2 Assay for human E2F Transcription Factor 1 (AID 2282935). Particulars: HepG2 Attagene cis-reporter, E2F reporter RNA transcripts; actives raise or lower the signal. The gist of the method:
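First, HepG2 cells were transfected with reporter transcription units. Next, they were dosed for 24 h. Then RNA was isolated, converted to cDNA, PCR-amplified, FAM-labeled, HpaI-digested and analyzed by capillary electrophoresis.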

Retinoic acid receptor alpha (Homo sapiens), sequence (P10276 whole entry, looked up): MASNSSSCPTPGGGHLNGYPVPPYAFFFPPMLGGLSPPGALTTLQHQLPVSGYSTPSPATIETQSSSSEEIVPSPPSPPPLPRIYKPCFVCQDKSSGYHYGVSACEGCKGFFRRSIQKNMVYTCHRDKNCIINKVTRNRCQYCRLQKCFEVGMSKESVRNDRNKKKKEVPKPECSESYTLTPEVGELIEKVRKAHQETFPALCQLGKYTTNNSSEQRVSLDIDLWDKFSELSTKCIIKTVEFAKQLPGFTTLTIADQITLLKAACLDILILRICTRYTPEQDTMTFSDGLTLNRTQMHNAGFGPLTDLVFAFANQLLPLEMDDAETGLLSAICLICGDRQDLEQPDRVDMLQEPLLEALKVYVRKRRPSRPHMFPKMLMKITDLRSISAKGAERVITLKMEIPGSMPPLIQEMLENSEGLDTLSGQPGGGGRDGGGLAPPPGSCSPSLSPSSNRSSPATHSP
Transcription factor E2F1 (Homo sapiens), sequence (Q01094 whole entry, looked up): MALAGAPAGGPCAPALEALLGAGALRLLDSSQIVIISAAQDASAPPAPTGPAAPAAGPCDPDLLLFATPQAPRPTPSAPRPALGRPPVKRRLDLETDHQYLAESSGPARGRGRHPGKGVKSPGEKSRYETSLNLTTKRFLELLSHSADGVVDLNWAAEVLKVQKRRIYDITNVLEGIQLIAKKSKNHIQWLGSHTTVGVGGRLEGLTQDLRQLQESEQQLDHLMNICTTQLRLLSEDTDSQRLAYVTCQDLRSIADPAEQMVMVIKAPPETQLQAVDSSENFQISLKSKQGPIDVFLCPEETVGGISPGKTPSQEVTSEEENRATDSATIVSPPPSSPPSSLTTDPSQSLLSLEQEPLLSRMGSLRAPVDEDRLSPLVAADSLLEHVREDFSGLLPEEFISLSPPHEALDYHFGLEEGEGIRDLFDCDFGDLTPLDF
Hepatocyte nuclear factor 3-beta (Homo sapiens), sequence (Q9Y261 whole entry, looked up): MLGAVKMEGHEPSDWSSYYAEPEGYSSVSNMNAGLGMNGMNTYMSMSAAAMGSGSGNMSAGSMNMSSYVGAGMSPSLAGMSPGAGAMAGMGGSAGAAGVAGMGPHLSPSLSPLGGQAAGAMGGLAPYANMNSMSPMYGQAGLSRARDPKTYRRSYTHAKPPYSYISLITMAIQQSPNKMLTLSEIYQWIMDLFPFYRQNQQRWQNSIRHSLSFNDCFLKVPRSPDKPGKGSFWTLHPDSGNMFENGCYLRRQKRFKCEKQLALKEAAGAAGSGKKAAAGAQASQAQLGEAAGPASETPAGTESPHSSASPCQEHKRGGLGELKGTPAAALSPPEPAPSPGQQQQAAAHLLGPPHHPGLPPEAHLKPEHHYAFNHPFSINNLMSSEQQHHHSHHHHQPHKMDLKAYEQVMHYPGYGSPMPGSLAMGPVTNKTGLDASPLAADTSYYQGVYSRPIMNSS
Aryl hydrocarbon receptor (Homo sapiens), sequence (P35869 whole entry, looked up): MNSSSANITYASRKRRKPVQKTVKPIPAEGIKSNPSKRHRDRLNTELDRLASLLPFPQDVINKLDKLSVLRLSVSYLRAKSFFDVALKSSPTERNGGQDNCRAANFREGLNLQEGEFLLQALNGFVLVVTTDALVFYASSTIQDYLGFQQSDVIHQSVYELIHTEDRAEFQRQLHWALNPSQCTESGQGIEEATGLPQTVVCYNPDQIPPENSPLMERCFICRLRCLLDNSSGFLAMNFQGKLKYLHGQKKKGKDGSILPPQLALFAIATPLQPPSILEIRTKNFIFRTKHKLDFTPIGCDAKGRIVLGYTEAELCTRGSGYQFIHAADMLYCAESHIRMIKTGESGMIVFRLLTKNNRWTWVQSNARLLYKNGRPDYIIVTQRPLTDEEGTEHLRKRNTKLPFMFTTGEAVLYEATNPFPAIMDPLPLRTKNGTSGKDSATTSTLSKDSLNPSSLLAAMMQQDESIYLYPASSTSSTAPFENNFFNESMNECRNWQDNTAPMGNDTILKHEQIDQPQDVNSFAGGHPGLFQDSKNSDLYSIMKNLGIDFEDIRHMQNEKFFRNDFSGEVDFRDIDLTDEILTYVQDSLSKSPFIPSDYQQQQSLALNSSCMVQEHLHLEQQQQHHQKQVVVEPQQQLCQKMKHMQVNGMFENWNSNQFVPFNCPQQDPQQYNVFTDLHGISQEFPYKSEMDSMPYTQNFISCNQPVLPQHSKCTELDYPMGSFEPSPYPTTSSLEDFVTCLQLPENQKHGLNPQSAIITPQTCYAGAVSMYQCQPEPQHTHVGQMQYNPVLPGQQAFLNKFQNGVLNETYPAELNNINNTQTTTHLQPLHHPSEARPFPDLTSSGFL
Bile acid receptor (Homo sapiens), sequence (Q96RI1 whole entry, looked up): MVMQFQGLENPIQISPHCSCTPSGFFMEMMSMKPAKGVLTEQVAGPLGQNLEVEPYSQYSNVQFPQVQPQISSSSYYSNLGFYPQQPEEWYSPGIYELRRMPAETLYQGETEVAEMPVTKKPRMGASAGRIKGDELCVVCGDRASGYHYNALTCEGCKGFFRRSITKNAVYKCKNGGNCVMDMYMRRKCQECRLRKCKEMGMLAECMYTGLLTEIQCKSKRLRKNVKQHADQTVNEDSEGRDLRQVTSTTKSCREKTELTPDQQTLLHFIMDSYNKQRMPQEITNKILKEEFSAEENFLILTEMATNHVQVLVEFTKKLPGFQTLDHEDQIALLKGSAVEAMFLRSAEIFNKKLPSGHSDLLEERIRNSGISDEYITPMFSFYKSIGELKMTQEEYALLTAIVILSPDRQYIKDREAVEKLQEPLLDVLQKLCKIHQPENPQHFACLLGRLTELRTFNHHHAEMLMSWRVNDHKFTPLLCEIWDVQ

What is called AC50 is the concentration giving half of the maximal activity seen. For `ClCc1ccccc1Cl`, the AC50 in assay [1] is 50.6 µM (active); in [16] it was 100 µM (active). Also, the call in [2], in assay [3], in assay [4], in assay [5], in [6] and in assay [7] was inactive. Further, the result in assay [8], in assay [9], in assay [10], in [11], in assay [12] and in assay [13] was inactive. Also, the outcome in [14], in [15] and in [17] was inactive.
Regarding `O=C(NC(=O)c1c(F)cccc1F)Nc1cc(Cl)c(OC(F)(F)C(F)C(F)(F)F)cc1Cl` (stereo not given), the compound was classed as inactive in [1], in assay [4], in assay [5], in [6], in assay [7] and in assay [18]. The compound was classed as inactive in assay [9], in assay [19], in assay [11], in [12], in assay [13] and in assay [14]. For the same compound, the compound was called inactive in assay [15], in [16] and in [17]. Further, the half-maximal activity concentration (AC50) was 27.7 µM (active) in assay [2] and 100 µM (active) in assay [3].
On to `O=[N+]([O-])c1cc([As](=O)(O)O)ccc1O`, for which the compound was called inactive in assay [1], in [2], in assay [3], in assay [4], in [5] and in assay [20]. The outcome in [7], in assay [18], in assay [8], in [9], in [19] and in assay [10] was inactive. The result in [11], in assay [12], in assay [13], in assay [14], in [16] and in [17] was inactive.
Turning to `O=S(=O)(C(Cl)(Cl)Cl)C(Cl)(Cl)Cl`, the compound was called inactive in assay [1], in assay [2], in assay [4], in assay [6], in assay [18] and in [9]. Besides, the compound was classed as inactive in assay [19], in assay [10], in [11], in [12], in assay [13] and in [15]. In [16], the compound was classed as inactive. Besides, the AC50 in [3] was 2.78 µM (active); in [5] it was 18.7 µM (active); in [7], 14.7 µM (active); in assay [8] it was 17.3 µM (active); in assay [14], 19.3 µM (active); in [17], 16.4 µM (active).
As for `CC1(C)[C@H](/C=C2\CCSC2=O)[C@@H]1C(=O)OCc1coc(Cc2ccccc2)c1`, the concentration at half-maximal activity (AC50) is 17.9 µM (active) in assay [1], 144 µM (active) in assay [3] and 19 µM (active) in assay [8]. Also, the outcome in assay [2], in assay [4], in assay [5], in assay [20], in assay [7] and in [18] was inactive. Besides, the call in [9], in assay [19], in assay [10], in [11], in assay [12] and in assay [13] was inactive. For the same compound, the result in assay [14], in assay [16] and in [17] was inactive.
`OC[P+](CO)(CO)CO`: the compound was called inactive in [1], in assay [2], in assay [3], in assay [4], in [5] and in [20]. Also, the result in [7], in assay [18], in assay [8], in assay [9], in [19] and in assay [10] was inactive. The call in assay [12], in [13], in assay [14], in [16] and in assay [17] was inactive.
Turning to `C[As+](C)(C)CC(=O)[O-]`, the result in assay [1], in assay [2], in assay [3], in [4], in assay [5] and in [20] was inactive. Moreover, the outcome in [7], in assay [18], in [8], in [9], in [19] and in assay [10] was inactive. In addition, the compound was classed as inactive in assay [11], in assay [12], in [13], in [14], in [15] and in assay [16]. Also, in assay [17], the outcome was inactive.
